The record followed here is PubChem BioAssay (NCATS).

Results filed as inconclusive are left out. Calls of active or inactive are those of the source. Unless noted, calls follow the shape of the dose curve; as a rule, active = well fitted curve in the direction sought with a large enough effect; inconclusive = small, poorly fitted or top-dose-only effect, or another doubt; inactive = no such curve, though single readings can be large; an effect the other way counts as inactive or inconclusive.

Test [1] deals with Luciferin 4-monooxygenase (Photinus pyralis) (UniProt P08659). Kind of test: Biochemical firefly luciferase enzyme assay for NPC (AID 624030).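 Also: purified P. pyralis luciferase at 10 nM with luciferin and ATP substrate; 0% = DMSO and -100% = full luciferase inhibition by PTC124 control; nearly all actives have a fitted effect of over 70% in size.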 The essentials: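 Direct inhibition of firefly luciferase enzyme (10 nM final, 50 mM Tris Acetate) assessed by luminescence within 5 minutes. Percent activity scaled between DMSO and PTC124 positive control, with concentration-effect curves classified by fit quality and response.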

Test [2] in a line: qHTS Assay for Identifying Gametocytocidal Compounds (AID 743244).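 Also: % is scaled to controls: 0 for no effect and ±100 for the full control effect; actives lower the fluorescent signal which means gametocytes are killed.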 As to conditions: P. falciparum 3D7 stage III-V gametocytes, alamarBlue, 72 h; max response: stronger effect = lower value. The method in brief:
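Viability read-out was resazurin reduction (alamarBlue, 24 h) measured at Ex 525/Em 598 nm. Beforehand, late-stage (III-V) 3D7 P. falciparum gametocytes at 20,000 cells/well were incubated with compound 72 h at 37C under 5% CO2.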
In general terms: In qHTS, concentration-response curves come from the screen itself.

A further test deals with astro. Kind of test: Drug repurposing screens with cells derived from glioblastoma tumor samples (AID 1345199). Also: % is scaled to controls: 0 for no effect and ±100 for the full control effect; nearly all actives have a fitted effect of over 40% in size. To be noted: viability, ATP luminescence, 48 h; series mostly up to 45.9 µM. The essentials: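 Four patient lines of CD133+ GBM neurospheres were screened at several concentrations; hits were retested in those lines plus three slower-growing GBM lines, using 48-hour treatment and ATP-based viability.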

A short description of test [3]: P-glycoprotein substrates identified in KB-3-1 adenocarcinoma cell line, qHTS therapeutic library screen (AID 1346986).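 Also: potency is read from the fitted curve at half-maximal effect; potency is for cytotoxicity meaning loss of cell viability; nearly all actives have a fitted effect of over 60% in size.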 The essentials:
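Counter-screen: cherry-picked hits retested in the KB pair and in HEK-293 pcDNA/MDR-19 cells ± tariquidar. Primary screen used 72 h CellTiter-Glo viability in KB-3-1 and KB-8-5-11.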

Test [4] can be described thus: Cytotoxicity counterscreen for inhibitors of SARS-CoV-2 cell entry (AID 1645845; calls by dose curve; also: potency is read from the fitted curve at half-maximal effect; nearly all actives have a fitted effect of over 50% in size). The essentials:
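48 h compound treatment (after 1 h preincubation), HEK293-ACE2 cells, 37 C/5% CO2; ATP luminescence endpoint; normalized to cell wells and media blanks.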
For orientation: A counterscreen serves to expose hits that act by an unwanted route or on another target.

A short description of test [5]: Primary qHTS for inhibitors of nuclear receptor binding SET domain protein 2 (NSD2) in an isogenic RCH-ACV NSD2 p.E1099K mutant (9B) (AID 1645876). Also: potency is read from the fitted curve at half-maximal effect; nearly all actives have a fitted effect of over 70% in size.
The nature of test [6]: Primary qHTS for inhibitors of nuclear receptor binding SET domain protein 2 (NSD2) in an RCH-ACV wild type WT cells (2C) (AID 1645877). Also: potency is read from the fitted curve at half-maximal effect; nearly all actives have a fitted effect of over 70% in size.
Test [7] concerns the target Glutathione peroxidase 1 (Homo sapiens) (UniProt P07203). Kind of test: Primary qHTS Assay for Inhibitors of Recombinant Selenoprotein Glutathione Peroxidase 1 (GPX1) (AID 1845191). Also: nearly all actives have a fitted effect of over 65% in size. The method in brief: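 10 nM GPX1 + cpd, 30 min RT; start w/ 1 mM GSH, 0.5 mM cumene hydroperoxide, 0.5 mM NADPH, 100 nM GR, 0.01% BSA; buffer 50 mM Tris-HCl pH 7.5, 2 mM EDTA, 150 mM NaCl; Fl 340/450, 0 & 15 min.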

The target of test [8] is Phospholipid hydroperoxide glutathione peroxidase GPX4 (Homo sapiens) (UniProt P36969). Briefly: Primary qHTS Assay for Inhibitors of Recombinant Selenoprotein Glutathione Peroxidase 4 (GPX4) (AID 1845192). Also: % is scaled to controls: 0 for no effect and ±100 for the full control effect; nearly all actives have a fitted effect of over 65% in size. The essentials: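 NADPH consumption, followed by fluorescence at 340/450 nm between 0 and 15 min, reports GPX4 activity via coupled glutathione reductase (100 nM). Enzyme 200 nM was pre-exposed to compound 30 min; 0.5 mM cumene hydroperoxide and 1 mM GSH served as substrates.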

The nature of test [9]: qHTS drug screen for cell cycle checkpoint inhibitors in PARPi-resistant BRCA-mutant ovarian cancer cell lines. (AID 1963452; calls by dose curve). To be noted: PEO1/OlaR viability, CellTiter-Glo luminescence, 96 h, stronger effect = lower value. The essentials: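 PEO1, PEO4 and PEO1/OlaR ovarian cancer cells, 600 per well, exposed 96 h at 37C to a dilution series. Viability read by CellTiter-Glo luminescence, normalized to DMSO and empty wells; activity summarized as Z-AUC.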

The nature of test [10]: P-glycoprotein substrates identified in KB-8-5-11 adenocarcinoma cell line, qHTS therapeutic library screen (AID 1346987). Also: % is scaled to controls: 0 for no effect and ±100 for the full control effect; nearly all actives have a fitted effect of over 65% in size. The essentials:
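P-gp-mediated resistance screen: KB-8-5-11 cells treated 72 h with compounds in dose-response. CellTiter-Glo viability.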

Test [11] has as its system Zika virus NS2B-NS3 protease (unlinked complex). Kind of test: Primary screen GU Rhodamine qHTS for Zika virus inhibitors: Unlinked NS2B-NS3 protease assay (AID 1347159). Also: % is scaled to controls: 0 for no effect and ±100 for the full control effect; nearly all actives have a fitted effect of over 60% in size. The essentials:
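Noncovalent NS2B hydrophilic domain–NS3 protease domain complex (25 nM) preincubated 15 min at room temperature with compounds (up to 114 microM) in 10 mM Tris-HCl pH 8.0, 0.01% Tween 20; 1.5 microM Rhodamine110 substrate added, fluorescence change over 15 min fitted to Hill equation.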

Test [12] has as its system Zika virus NS2B-NS3 protease (linked construct). Briefly: Primary screen NINDS Rhodamine qHTS for Zika virus inhibitors (AID 1347160). Also: % is scaled to controls: 0 for no effect and ±100 for the full control effect; nearly all actives have a fitted effect of over 55% in size. The essentials: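 Purified linked NS2B-NS3 protease (NS2B hydrophilic domain joined to NS3 protease by flexible linker), 25 nM in 10 mM Tris-HCl pH 8.0, 0.01% Tween 20. Compounds titrated, 15 min preincubation at room temperature; 1.5 microM Rhodamine110 substrate, FITC fluorescence change over 15 min.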

The target of test [13] is Calcium and integrin-binding protein 1 (Homo sapiens) (UniProt Q99828). Briefly: Primary qHTS for Identification of Calcium Integrin Binding Protein 1 (CIB1) Competitor (AID 1508620).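 Also: GST tagged CIB1 binding a fluorescein labelled alphaIIb integrin peptide tracer; top concentration of the series differs between compounds; % is scaled to controls: 0 for no effect and ±100 for the full control effect.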 The essentials: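 CIB1-GST (1 uM final) and compound incubated 15 min at room temperature before adding FITC-alphaIIb peptide tracer (100 nM final). Competition for binding read by fluorescence polarization (ex 480, em 540) after another 15 min at room temperature.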

Test [14] addresses Luciferin 4-monooxygenase (Photinus pyralis) (UniProt P08659). Kind of test: Primary firefly luciferase (FLuc) qHTS assay for identification of artifact compounds. (AID 1845220). Also: nearly all actives have a fitted effect of over 60% in size. As to conditions: outcome: dose series up to 54.1 µM unless noted. The essentials:
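Compounds sat 15 min at room temperature with 10 uM luciferin and 10 uM ATP (pH 7.6 Tris acetate). Firefly luciferase (10 nM final) was then added, and luminescence was read 5 min later. Data normalized to no-enzyme and DMSO controls were Hill-fitted.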

A short description of test [15]: Primary fluorescence-based thiol-reactive (MSTI) qHTS assay for identification of artifact compounds. (AID 1845221).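 Also: thiol-reactive compounds lower the probe fluorescence signal; nearly all actives have a fitted effect of over 65% in size.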 The method in brief:
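Thiol-reactive compounds detected by quenching of 4 uM MSTI fluorescence (525/598 nm) after 1 h room-temperature dark incubation in PBS pH 7.4, 2% DMSO. qHTS titration; percent inhibition Hill-fitted against Acetyl-MSTI/MSTI controls.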

Test [16] has as its system Nanoluciferase (engineered Oplophorus gracilirostris luciferase). Briefly: Primary Nanoluciferase (NLuc) qHTS assay for identification of artifact compounds. (AID 1845222).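 Also: 0% = DMSO and -100% = no enzyme.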 The essentials:
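Luminescence from secreted NLuc (filtered, 1:55-diluted S16 cell medium) read 5 min after Nano-Glo substrate; compounds preincubated 15 min, RT. Hill fits of inhibition normalized to DMSO and no-enzyme.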

The subject of a further test is HeLa. Kind of test: Primary qHTS to identify gynecologic anti-cancer compounds using libraries of approved drugs and bioactive compounds (AID 1345084). Also: % is scaled to controls: 0 for no effect and ±100 for the full control effect; nearly all actives have a fitted effect of over 55% in size. To be noted: Gynecologic cancer cell panel viability, ATPlite luminescence, 48 h; series mostly up to 57.5 µM. The method in brief:
(§1)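 Five-point cytotoxicity, 48 h drug exposure at 37 C, 5% CO2, on cells seeded 16 h beforehand. ATP content read by ATPlite luminescence.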

For another test, the system named is JEG-3. Described as above. As to conditions: Gynecologic cancer cell panel viability, ATPlite luminescence, 48 h; series mostly up to 57.5 µM. The method in brief:
as §1
(Cellular ATP, detected with luciferase, serves as a proxy for viable cell number.)

Glutathione peroxidase 1 (Homo sapiens), sequence (P07203 whole entry, looked up): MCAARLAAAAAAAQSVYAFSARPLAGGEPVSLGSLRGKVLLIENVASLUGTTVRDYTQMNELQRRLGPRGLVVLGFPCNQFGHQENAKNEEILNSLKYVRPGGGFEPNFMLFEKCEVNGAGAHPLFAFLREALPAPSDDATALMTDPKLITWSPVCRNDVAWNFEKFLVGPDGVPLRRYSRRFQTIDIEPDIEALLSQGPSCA
Phospholipid hydroperoxide glutathione peroxidase GPX4 (Homo sapiens), sequence (P36969 whole entry, looked up): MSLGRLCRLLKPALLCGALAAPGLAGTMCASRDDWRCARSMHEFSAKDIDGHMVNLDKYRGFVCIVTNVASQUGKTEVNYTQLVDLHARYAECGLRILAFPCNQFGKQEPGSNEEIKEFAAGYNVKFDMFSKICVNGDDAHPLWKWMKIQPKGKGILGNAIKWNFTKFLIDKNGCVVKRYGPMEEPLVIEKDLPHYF
Calcium and integrin-binding protein 1 (Homo sapiens), sequence (Q99828 whole entry, looked up): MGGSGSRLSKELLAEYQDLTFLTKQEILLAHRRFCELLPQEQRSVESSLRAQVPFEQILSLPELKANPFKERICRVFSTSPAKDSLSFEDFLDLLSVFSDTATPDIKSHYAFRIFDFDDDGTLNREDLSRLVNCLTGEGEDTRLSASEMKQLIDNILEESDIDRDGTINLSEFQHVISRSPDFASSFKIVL
Luciferin 4-monooxygenase (Photinus pyralis), sequence (P08659 whole entry, looked up): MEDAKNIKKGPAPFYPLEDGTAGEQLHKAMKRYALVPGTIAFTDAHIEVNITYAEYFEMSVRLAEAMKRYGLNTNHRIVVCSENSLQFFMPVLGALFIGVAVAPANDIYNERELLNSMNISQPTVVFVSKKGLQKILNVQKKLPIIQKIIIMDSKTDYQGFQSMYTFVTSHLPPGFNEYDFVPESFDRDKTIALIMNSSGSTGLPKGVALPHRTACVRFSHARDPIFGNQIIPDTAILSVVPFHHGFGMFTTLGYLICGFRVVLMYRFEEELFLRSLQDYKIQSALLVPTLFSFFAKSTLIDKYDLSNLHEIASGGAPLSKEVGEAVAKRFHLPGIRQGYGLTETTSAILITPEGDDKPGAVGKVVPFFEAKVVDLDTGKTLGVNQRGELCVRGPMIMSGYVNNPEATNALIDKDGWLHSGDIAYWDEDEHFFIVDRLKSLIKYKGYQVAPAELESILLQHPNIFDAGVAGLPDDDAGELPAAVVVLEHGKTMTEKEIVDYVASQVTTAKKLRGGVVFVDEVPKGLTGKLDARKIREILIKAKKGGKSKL

Turning to `CC[C@@H](O)C(C[C@@H](C)N(C)C)(c1ccccc1)c1ccccc1`, the Potency entry (in test [1]; with astro) was “inactive” in each case. The max response in test [2] was 5.08% (inactive).

Turning to `O=C(NCCCNc1nc(Nc2ccc(N3CCOCC3)cc2)ncc1C1CC1)C1CCC1`, the Potency in [3] is 10.3 µM (active); in [4], 22.4 µM (active); in [5] it was 5.25 µM (active); in [6], 7.42 µM (active). Besides, the Potency entry in test [7] and in test [8] was “inactive” each time. The Z-AUC was 0.0288 (inactive) in test [9], -0.267 in test [9] (measured here: PEO1 parental Z-AUC) and -0.524 in test [9] (measured here: PEO4 Z-AUC).

With `CC1=CC2/C=C(\C)CCC(O)C(O)C(O)CC(=O)C23C(=O)NC(CC(C)C)C3C1C` (stereo not given), the Potency result in test [10], in test [11], in [12], in test [13], in test [7] and in [8] was “inactive” throughout. Also, the Potency result (in test [15]; in test [16]; with HeLa; with JEG-3) was “inactive” throughout. The Potency in [5] was 4.47 µM (active); in test [6] it was 3.17 µM (active). Besides, the outcome in test [14] is “inactive [at 25.7 µM]”.
